Measured values as given in PubChem BioAssay AID1159580 (chemical genetic matrix, 2015).
In all, about 5,500 compounds went through this assay and about 2,000 (36%) were called active. Not shown: some 18% with an inconclusive outcome. No stated cut-off is given here; in the data, active means normalized growth mostly below about 0.91 (no sharp cut-off); inconclusive means no clear call, values can overlap the other calls; inactive means mostly above about 0.92. The list shows a part of the results.

Assay: chemical genetic growth profiling, strain panel (AID 1159580);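 further: tested at 20 µM; growth read once vehicle control cultures reached saturation at 30 °C; 1 = growth at the plate median or of vehicle wells; lower values mean less growth of the strain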
Settings: growth OD

Measured: normalized growth

COc1ccc(OC)c(C(O)CNC(=O)CN)c1 (stereo not given)
inactive: S. cerevisiae deletion strains, locus YKL009W, strain mrt4, active compounds read low 0.969 | S. cerevisiae deletion strains, locus YKL068W, active compounds read low 0.985 | S. cerevisiae deletion strains, locus YKL085W, strain MDH1 (second series), active compounds read low 0.984 | S. cerevisiae deletion strains, locus YKL085W, strain MDH1, active compounds read low 0.984 | S. cerevisiae deletion strains, locus YKL160W, strain elf1, active compounds read low 1 | S. cerevisiae deletion strains, locus YKL190W, strain CNB1, active compounds read low 0.984 | S. cerevisiae deletion strains, locus YKR001C, strain vps1, active compounds read low 0.96 | S. cerevisiae deletion strains, locus YKR026C, strain gcn3, active compounds read low 1.01 | S. cerevisiae deletion strains, locus YKR091W, strain srl3, active compounds read low 0.996 | S. cerevisiae deletion strains, locus YLL001W, strain dnm1, active compounds read low 1.01 | S. cerevisiae deletion strains, locus YLL026W, active compounds read low 0.999 | S. cerevisiae deletion strains, locus YLL041C, strain sdh2, active compounds read low 0.995 | S. cerevisiae deletion strains, locus YLR027C, strain aat2, active compounds read low 1 | S. cerevisiae deletion strains, locus YLR039C, strain RIC1, active compounds read low 0.966 | S. cerevisiae deletion strains, locus YLR058C, strain SHM2, active compounds read low 0.976 | S. cerevisiae deletion strains, locus YLR102C, strain apc9, active compounds read low 0.982 | S. cerevisiae deletion strains, locus YLR113W, strain HOG1, active compounds read low 1.05 | S. cerevisiae deletion strains, locus YLR221C, strain rsa3, active compounds read low 1 | S. cerevisiae deletion strains, locus YLR258W, strain gsy2, active compounds read low 1 | S. cerevisiae deletion strains, locus YLR262C, strain YPT6 (second series), active compounds read low 1.01 | S. cerevisiae deletion strains, locus YLR262C, strain YPT6, active compounds read low 0.956 | S. cerevisiae deletion strains, locus YLR268W, strain sec22, active compounds read low 0.996 | S. cerevisiae deletion strains, locus YLR320W, strain mms22, active compounds read low 1.03 | S. cerevisiae deletion strains, locus YLR330W, strain CHS5, active compounds read low 1 | S. cerevisiae deletion strains, locus YLR342W, strain FKS1 (second series), active compounds read low 1.04 | S. cerevisiae deletion strains, locus YLR342W, strain FKS1, active compounds read low 1.01 | S. cerevisiae deletion strains, locus YLR357W, strain rsc2, active compounds read low 1.02 | S. cerevisiae deletion strains, locus YLR370C, strain arc18, active compounds read low 1 | S. cerevisiae deletion strains, locus YLR371W, strain rom2, active compounds read low 0.974 | S. cerevisiae deletion strains, locus YLR384C, strain iki3, active compounds read low 1.02 | S. cerevisiae deletion strains, locus YLR418C, strain cdc73, active compounds read low 0.973 | S. cerevisiae deletion strains, locus YML016C, strain PPZ1, active compounds read low 0.99 | S. cerevisiae deletion strains, locus YML032C, strain rad52, active compounds read low 0.959 | S. cerevisiae deletion strains, locus YML120C, strain ndi1, active compounds read low 0.993 | S. cerevisiae deletion strains, locus YML124C, strain tub3, active compounds read low 0.981 | S. cerevisiae deletion strains, locus YMR058W, strain fet3, active compounds read low 1 | S. cerevisiae deletion strains, locus YMR078C, strain ctf18, active compounds read low 0.976 | S. cerevisiae deletion strains, locus YMR125W, strain sto1, active compounds read low 1 | S. cerevisiae deletion strains, locus YMR129W, active compounds read low 1 | S. cerevisiae deletion strains, locus YMR205C, strain PFK2, active compounds read low 1.02 | S. cerevisiae deletion strains, locus YMR223W, strain ubp8, active compounds read low 0.993 | S. cerevisiae deletion strains, locus YMR231W, strain pep5, active compounds read low 1.02 | S. cerevisiae deletion strains, locus YMR263W, strain SAP30, active compounds read low 0.988 | S. cerevisiae deletion strains, locus YMR307W, strain GAS1, active compounds read low 1.05 | S. cerevisiae deletion strains, locus YNL067W, strain RPL9B, active compounds read low 0.971 | S. cerevisiae deletion strains, locus YNL071W, strain lat1, active compounds read low 0.99 | S. cerevisiae deletion strains, locus YNL128W, strain TEP1, active compounds read low 0.983 | S. cerevisiae deletion strains, locus YNL153C, strain GIM3, active compounds read low 0.961 | S. cerevisiae deletion strains, locus YNL183C, strain NPR1, active compounds read low 1 | S. cerevisiae deletion strains, locus YNL209W, strain ssb2, active compounds read low 0.998 | S. cerevisiae deletion strains, locus YNL233W, strain BNI4, active compounds read low 1.01 | S. cerevisiae deletion strains, locus YNL248C, strain rpa49, active compounds read low 0.998 | S. cerevisiae deletion strains, locus YNL250W, strain rad50, active compounds read low 0.968 | S. cerevisiae deletion strains, locus YNL271C, strain bni1, active compounds read low 0.982 | S. cerevisiae deletion strains, locus YNL298W, strain CLA4, active compounds read low 0.986 | S. cerevisiae deletion strains, locus YNL307C, strain MCK1, active compounds read low 0.96 | S. cerevisiae deletion strains, locus YNL322C, strain KRE1 (second series), active compounds read low 0.997 | S. cerevisiae deletion strains, locus YNL322C, strain KRE1, active compounds read low 0.989 | S. cerevisiae deletion strains, locus YNR049C, strain mso1, active compounds read low 1 | S. cerevisiae deletion strains, locus YNR052C, strain pop2, active compounds read low 0.973 | S. cerevisiae deletion strains, locus YOL006C, strain TOP1, active compounds read low 0.933 | S. cerevisiae deletion strains, locus YOL012C, strain htz1 0.916 | S. cerevisiae deletion strains, locus YOL147C, strain pex11, active compounds read low 0.982 | S. cerevisiae deletion strains, locus YOR001W, strain rrp6, active compounds read low 0.996 | S. cerevisiae deletion strains, locus YOR061W, strain CKA2, active compounds read low 0.967 | S. cerevisiae deletion strains, locus YOR069W, strain VPS5, active compounds read low 0.995 | S. cerevisiae deletion strains, locus YOR070C, strain gyp1, active compounds read low 0.997 | S. cerevisiae deletion strains, locus YOR080W, strain dia2, active compounds read low 1.01 | S. cerevisiae deletion strains, locus YOR083W, strain WHI5, active compounds read low 1.01 | S. cerevisiae deletion strains, locus YOR106W, strain vam3, active compounds read low 1.02 | S. cerevisiae deletion strains, locus YOR136W, strain idh2, active compounds read low 0.977 | S. cerevisiae deletion strains, locus YOR144C, strain elg1, active compounds read low 0.99 | S. cerevisiae deletion strains, locus YOR184W, strain ser1, active compounds read low 0.97 | S. cerevisiae deletion strains, locus YOR231W, strain MKK1, active compounds read low 1.05 | S. cerevisiae deletion strains, locus YOR265W, strain rbl2, active compounds read low 0.998 | S. cerevisiae deletion strains, locus YOR270C, strain vph1, active compounds read low 1.03 | S. cerevisiae deletion strains, locus YOR290C, strain snf2, active compounds read low 0.997 | S. cerevisiae deletion strains, locus YOR316C, strain cot1, active compounds read low 0.96 | S. cerevisiae deletion strains, locus YPL051W, strain arl3, active compounds read low 1 | S. cerevisiae deletion strains, locus YPL055C, strain LGE1, active compounds read low 0.94 | S. cerevisiae deletion strains, locus YPL078C, strain atp4, active compounds read low 1.01 | S. cerevisiae deletion strains, locus YPL106C, strain sse1, active compounds read low 1.01 | S. cerevisiae deletion strains, locus YPL240C, strain hsp82, active compounds read low 0.997 | S. cerevisiae deletion strains, locus YPL256C, strain CLN2, active compounds read low 1.01 | S. cerevisiae deletion strains, locus YPR119W, strain clb2, active compounds read low 0.985 | S. cerevisiae deletion strains, locus YPR141C, strain kar3, active compounds read low 0.966 | S. cerevisiae deletion strains, locus YPR163C, strain tif3, active compounds read low 0.983 | S. cerevisiae deletion strains, locus YPR167C, strain met16, active compounds read low 0.98 | S. cerevisiae deletion strains, strain wtn01, active compounds read low 1.01 | S. cerevisiae strains, strain wild type, active compounds read low 0.977
